An excerpt weighted towards active compounds, which were near 3.6% of everything screened.
LDHA block – blocks human lactate dehydrogenase A; P00338; purified LDHA, NADH/diaphorase-resazurin fluorescence; hits give low values; activity change, % (values are at about 110 or 230 µM); 480,000 compounds, 0.15% hits; AID 1347041; in the data active = activity change below about -30%
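Human LDH5 (2 nM) was incubated with 0.06 mM NADH and 0.2 mM pyruvate for 5 min at room temperature in Tris pH 7.4. Remaining NADH was coupled through diaphorase/resazurin, and resorufin fluorescence was read at 0 and 20 min.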
TRHR agonist – agonists of human TRH receptor. P34981. TRHR cells, calcium flux fluo-8, FDSS agonist mode. activation, % at 2 µM. 360,000 compounds, 0.18% hits
Target sequence (P34981 whole entry, looked up): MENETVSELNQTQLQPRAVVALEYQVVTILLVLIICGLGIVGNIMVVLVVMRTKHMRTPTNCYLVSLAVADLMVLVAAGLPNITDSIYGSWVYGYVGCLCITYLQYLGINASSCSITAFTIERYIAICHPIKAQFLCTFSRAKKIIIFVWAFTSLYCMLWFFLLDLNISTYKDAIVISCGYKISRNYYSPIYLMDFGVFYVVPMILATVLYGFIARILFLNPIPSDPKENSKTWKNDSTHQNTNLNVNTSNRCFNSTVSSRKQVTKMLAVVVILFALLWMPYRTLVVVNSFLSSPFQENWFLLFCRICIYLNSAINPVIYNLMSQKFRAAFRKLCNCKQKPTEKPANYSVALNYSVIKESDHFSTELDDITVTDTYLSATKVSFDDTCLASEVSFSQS
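In this calcium-flux screen, cells bearing human TRHR are dye-loaded with fluo-8, baselined for 10 cycles, then exposed to library compounds; positive kinetic calcium responses during the agonist phase mark hits, with TRH as control.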
D1 ag – activates the human D1 dopamine receptor; P21728; HEK293 T-REx D1 cells, calcium flux, agonist mode; activation, % at 2 µM; 360,000 compounds, 1% hits; AID 504660
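Inducible HEK293 T-REx D1 cells, force-coupled to calcium signalling, were plated at 4000 cells/well with tetracycline and held overnight at 30 C. After no-wash calcium dye loading, compound-evoked calcium rise over 180 s flagged agonists.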
TRHR PAM – TRH receptor (human) allosteric enhancement; TRHR cells, fluo-8 calcium fluorescence, EC20 TRH enhancement; enhancement, % at 2 µM; 360,000 compounds, 0.66% hits; AID 493056; P34981; in the data active = enhancement above about 30%
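TRHR-expressing cells loaded with fluo-8 calcium dye were read kinetically (ex 480/em 530) during compound addition, then stimulated with an EC20 of TRH (10 nM final). Enhancement of the Gq-mediated intracellular calcium response was scored.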
D1 antag – human D1 dopamine receptor antagonism; P21728; HEK293 TREx D1 cells, calcium flux, dopamine EC80; hits give low values; activity change, negative = inhibition, % at 10 µM; 360,000 compounds, 3.2% hits; in the data active = activity change below about -30%
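Allosteric or orthosteric antagonism assessed as attenuation of the calcium response to EC80 dopamine, added 180 s after compound, in induced HEK293 Trex D1 cells loaded with no-wash calcium dye.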
D1 PAM – human D1 dopamine receptor positive modulation. 360,000 compounds, 0.036% hits. HEK293 TREx D1 cells, calcium flux, dopamine EC20 potentiation. potentiation, % at 10 µM. P21728; in the data active = potentiation above about 30%
Hits are given with their value; – = inactive; · = not tested or not shown; ! = a repeat was not active. Cut-off read from the data, not from the text of the source, unless noted: active = activation above about 30%; inactive = the rest.

SMILES	LDHA block	TRHR agonist	D1 ag	TRHR PAM	D1 antag	D1 PAM
CCN(CC)S(=O)(=O)c1ccc(N2CCN(S(=O)(=O)c3ccccc3C#N)CC2)nc1	–	–	–	–	-83	–
CCOC(=O)c1cc(-c2cccs2)nc2c1c(C)nn2-c1ccccc1	–	·	·	·	·	·
CCc1nnc(NC(=O)C2Cc3ccccc3CN2S(=O)(=O)c2cccs2)s1 (stereo unspecified)	–	–	–	31.5	–	–
COc1ccc(OC)c(CCNC(=O)Cn2sc3nc(C)cc(C)c3c2=O)c1	·	–	–	–	-48	–
Cc1cc(/C=C2\C(=N)N3C(SCc4ccccc4)=NSC3=NC2=O)c(C)n1Cc1ccccc1	–	–	–	–	–	–
Cc1ccc(C2C=C(c3ccccc3OC(F)F)Nc3ncnn32)cc1 (stereo unspecified)	–	–	–	–	–	–
COCCCNCCOc1ccc(C(C)(C)c2ccccc2)cc1	–	–	–	–	–	–
COc1ccc(CCNC(=O)CCCn2c(=O)c3ccccc3n(CC(=O)Nc3ccccc3C)c2=O)cc1OC	–	–	–	–	–	–
COc1cccc(CNC(=O)c2ccc(C)c(S(=O)(=O)N3CCOCC3)c2)c1	–	–	–	–	–	–
Cc1ccc(NCCC(=O)c2cc3ccccc3o2)cc1Cl	–	·	·	·	·	·
Cc1ccc(NC(=O)CSc2nnc(-c3ccc([N+](=O)[O-])cc3)o2)c(C)c1	–	–	50.6	–	–	–
CCCn1nc(C(=O)OCC(=O)Nc2ccc(C)c(C)c2)c2ccccc2c1=O	–	·	·	·	·	·
Cc1cc(C)n2ncc(C(=O)Nc3ccc(Cl)c(Cl)c3)c2n1	–	–	–	–	–	–
COc1ccc(NC(=O)c2ccco2)cc1NC(=O)c1cccc(C)c1OC	–	–	–	–	-31	–
COc1cc(C(=O)NCCc2cn3ccc(C)cc3n2)cc(OC)c1OC	–	–	–	–	–	–
O=C(O)Cn1cccc1C(=O)c1ccccc1	–	–	33	–	–	–
CC(C)CCN1C(=O)c2ccccc2CC1(C)C(=O)NC1CCC(C)CC1 (stereo unspecified)	–	–	–	–	–	–
CNC(=O)NC(=O)CN(C)C1CCCC1	–	·	·	·	·	·
CN1CCN(S(=O)(=O)c2ccc(SCc3cc(Cl)c4c(c3)OCCO4)nc2)CC1	–	·	·	·	·	·
COc1ccccc1-n1c(SCC(N)=O)nnc1-c1ccc(S(=O)(=O)N2CCCCC2)cc1	–	–	–	–	–	–
Cc1cc(C)n2ncc(C(=O)O)c2n1	–	–	–	–	-46	–
O=C(O)c1ccc(NS(=O)(=O)c2ccc3c(c2)C2C=CCC2C(c2ccccc2F)N3)cc1 (stereo unspecified)	–	–	–	–	-35	–
CC(C)NC(=O)CN(C)CC(O)COc1cccc(Br)c1 (stereo unspecified)	–	·	·	·	·	·
NC(=O)Cn1c(=O)n(CCCCCC(=O)NCc2ccccc2)c(=O)c2sccc21	–	–	–	–	-39	–
Cc1cccc(C)c1NC(=S)N1CCOCC1	–	–	–	–	–	–
SMILES	LDHA block	TRHR agonist	D1 ag	TRHR PAM	D1 antag	D1 PAM
COc1ccc(CNC(=O)c2ccc(NC(=O)C3=CSCCO3)cc2)cc1	–	–	–	34	–	–
CCN1CCc2c(sc(NC(=O)CSc3ccccc3)c2-c2nc3ccccc3s2)C1	–	147	403	–	–	–
Brc1ccccc1OCCNCc1ccccc1	–	–	–	–	-75.2	–
Cc1ccc(CNC(=O)c2ccc3c(=O)c(O)c(-c4ccc(C)cc4)[nH]c3c2)cc1	–	–	–	–	-41	–
CCOc1ccc(NC(=O)C(C)Oc2ccc(C#N)cc2)cc1S(=O)(=O)N1CCCC1 (stereo unspecified)	–	–	37.6	–	–	–
CCOC(=O)C1C(=O)C=C(c2ccco2)CC1c1ccccc1 (stereo unspecified)	–	·	·	·	·	·
Cc1ccc(S(=O)(=O)CCC(=O)c2cccc([N+](=O)[O-])c2)cc1	–	–	–	–	-32	–
N#CC(c1ccc(Cl)cc1)c1ncc(C(F)(F)F)cc1Cl (stereo unspecified)	–	–	–	–	-51.4	–
O=S(=O)(NCc1ccc(Cl)cc1)c1cccc2cccnc12	–	–	–	–	–	–
COc1cc(C(C)=O)ccc1Oc1cccc(Cl)c1C#N	–	·	·	·	·	·
Cc1cccc(Cn2c(SCC(O)CO)nc3c2c(=O)[nH]c(=O)n3C)c1 (stereo unspecified)	–	·	·	·	·	·
C=CCNC(=O)c1onc(CSc2ccc(Cl)cc2)c1C(=O)O	–	–	–	–	–	–
O=C(NCCCN1CCCC1=O)C1CCCC1	–	·	·	·	·	·
COc1ccccc1NC(=O)CSc1ncc2c(n1)-c1cc(Cl)ccc1N(Cc1ccccc1)S2(=O)=O	–	–	–	–	-33	–
COc1ccc(CNCc2ccc3ccccc3c2)c(OC)c1	–	–	34	–	–	–
Cc1ccc(NC(=O)N2CCN3CCCCC3C2)cc1C (stereo unspecified)	–	–	–	–	-36	–
CC(C)=CC(=O)NC(C)c1ccc(Cl)cc1Cl (stereo unspecified)	–	·	·	·	·	·
Cc1occc1-c1nnc(SCC(=O)Nc2ccccn2)o1	–	–	–	38.8	–	–
CCOC(=O)C1CCN(c2nc3c(S(=O)(=O)c4ccc(C)c(C)c4)nnn3c3ccc(Cl)cc23)CC1	–	–	–	–	–	–
O=C(COc1cccc(C(F)(F)F)c1)N1CCN(c2ccc(O)cc2)CC1	–	–	–	–	–	–
COc1ccc(C(=O)N/N=C(\C)c2cccc(NC(=O)c3ccc(F)cc3)c2)c(OC)c1	–	–	–	–	-37	–
COC(=O)c1c(NC(=O)c2cccs2)sc2c1CCC(C)C2 (stereo unspecified)	–	–	–	–	–	–
S=c1[nH]nc(-c2cccnc2)n1-c1ccc2c(c1)OCCO2	–	–	–	–	-46	–
Nc1nnnn1/N=C/c1cc(Cl)cc(Cl)c1O	–	–	126	–	–	–
COc1ccc(OC)c(NC(=O)CCN2CCN(c3ccccc3OC)CC2)c1	–	–	–	–	-64	–
SMILES	LDHA block	TRHR agonist	D1 ag	TRHR PAM	D1 antag	D1 PAM
O=C(CCc1ccccc1)Nc1ccc(F)c([N+](=O)[O-])c1	–	–	–	–	–	–
O=C(NCCCN1CCN(c2ccccc2F)CC1)c1ccc2nc(CCc3ccccc3)oc2c1	–	–	–	–	-31	–
Cn1c(=O)c2c(nc(N3CCN(C(=O)/C=C/c4ccccc4)CC3)n2Cc2ccccc2)n(C)c1=O	–	·	·	·	·	·
Cc1cc(C)n(-c2ncnc3sc(C)c(-c4ccc(F)cc4)c23)n1	–	·	·	·	·	·
COc1cccc(CNCc2cccs2)c1OCc1ccccc1	–	·	·	·	·	·
Oc1ccc(C[C@H]2CNCCN2CC2CCCCC2)cc1	–	–	–	–	–	–
CCOc1ccc(NC(=O)c2ccc(Br)o2)c([N+](=O)[O-])c1	–	–	–	–	-44.9	–
